# Compounds with a hit are over-represented: about 1.2% of the library has one in this group of screens.
# RXFP1 antagonist: blocks the human relaxin receptor RXFP1 | Q9HBX9 | HEK293-RXFP1, relaxin-stimulated cAMP HTRF, 30 min; stronger effect = lower value | activity change, negative = inhibition, % at 57.5 µM | 350,000 compounds, 0.59% hits | AID 1259400;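 active means activity change of -60% or lower, but not beyond a set lower limit; inconclusive means change between -60% and -40%, or beyond the set limit; inactive means change above -40%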; further: on the % scale 0 is the no-effect control and ±100 the full control effect
# RXFP1 ag: activates the human relaxin receptor RXFP1; Q9HBX9; HEK293T-RXFP1 cAMP TR-FRET, 30 min; response scale: percent of porcine relaxin response, buffer zero; Potency, µM (series often up to 57.5 µM), for the others: at the top dose activation, most hits filed as activators; 370,000 compounds, 0.3% hits; active means well fitted activation curve with a large enough effect; inconclusive means small, poorly fitted or top-dose-only effect; further: potency means the concentration at half of the fitted maximal effect; on the % scale 0 is the no-effect control and ±100 the full control effect; nearly all actives have a fitted effect of over 60% in size
#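 HEK293 cells stably expressing RXFP1, treated 30 min at 37C with compounds plus PDE4 inhibitor Ro 20174; cAMP measured by HTRF TR-FRET. Normalized to buffer and 29 nM porcine relaxin; EC50 by Hill fit.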
# gsp agonist: gsp mutant agonism | gsp mutant cells, cAMP HTRF, 30 min | Potency, µM (highest dose often 76.9 µM), for inactives: top-dose activation (cAMP increase), usual class: activators | 340,000 compounds, 0.13% hits | AID 624287; active means well fitted activation curve with a large enough effect; inconclusive means small, poorly fitted or top-dose-only effect, or another doubt; inactive means no such curve, though single readings can be large or run the other way; cell line not stated here;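 further: phosphodiesterase inhibitor Ro 20-1724 added with compounds to block cAMP breakdown; potency means the concentration at half of the fitted maximal effect; nearly all actives have a fitted effect of over 60% in size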
#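 Cells in DMEM/10% FBS with G418 were pretreated with compounds in DMSO plus […] (300 uM stock) for 30 min at 37C. cAMP was measured by HTRF (cAMP-d2 plus anti-cAMP antibody-K) after 30 min at room temperature.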
# Akt phos inh: Akt phosphorylation inhibition | Neuro2A IGF-stimulated pAkt S473 HTRF, 20 min; stronger effect = lower value | activity change, % for hits at 50 µM | 360,000 compounds, 0.32% hits | AID 651550; in the data active means activity change below about -80%; inconclusive means mostly about -51% to -80%; further: on the % scale 0 is the no-effect control and ±100 the full control effect
#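 Neuro2A cells (4,500/well, DMEM with 0.5% FBS) were treated with compound at a single 50 µM final concentration, stimulated with 6 nM IGF for 20 min at 37 °C, and lysed. Phospho-Akt Ser473 was read by HTRF as 665/615 ratio ×10^4.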
# gsp antag: gsp mutant antagonism. gsp-mutant cells, cAMP HTRF, 30 min. Potency, µM (doses to about 76.9 µM), without a hit: at the highest dose activity change, negative = inhibition, most hits filed as inhibitors. 340,000 compounds, 0.4% hits. AID 624288; calls by dose curve; cell line not stated here;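 further: intracellular cAMP measured with PDE inhibitor Ro 20-1724 present during compound exposure; potency means the concentration at half of the fitted maximal effect; on the % scale 0 is the no-effect control and ±100 the full control effect; nearly all actives have a fitted effect of over 65% in size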
#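 Cells in G418 medium, seeded 16-24 h, 37C; buffer exchange to DPBS + 1 mM CaCl2, 0.5 mM MgCl2, 0.05% BSA; cpds in DMSO + […] (300 uM stock), 30 min 37C; HTRF cAMP detection.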
# * = called active by the depositor; i = inactive; ? = inconclusive; · = no result shown; [ ] = dose if it differs, or a comment.
SMILES,RXFP1 antagonist,RXFP1 ag,gsp agonist,Akt phos inh,gsp antag
O=C(NC(=S)N1CCN(c2ccc(Cl)cc2[N+](=O)[O-])CC1)c1cccs1,-65*,-1%,32%,i,?
COc1ccc(/C=C2/C(=O)N(c3ccccc3)N=C2C)cc1,-61*,·,-5%,i,-5%
Cc1cc(NC(=O)C(C)SCC(=O)Nc2cc(C(F)(F)F)ccc2N2CCOCC2)no1 (stereo unspecified),-72*,0%,2%[15.4 µM],i,3%
COc1ccc(C(=O)Nc2nc(C)c(C)s2)cc1OC,-20,3%,?,i,-10%[15.4 µM]
COC(=O)[C@H](C)NC(=O)NCc1ccc(F)cc1,-14,-1%,-18%,-82%*,14%
O=C(N/N=C/c1ccc(O)cc1)c1csc2ccccc12,-8,1%,-27%,-107%*,-10%
Cc1cc(OC(C)C(=O)N2CCC(c3nc4ccccc4o3)CC2)ccc1Cl (stereo unspecified),-62*,-1%,·,·,·
c1ccc(-c2c(-c3ccccc3)n(Cc3ccco3)c3ncnc(NCCCn4ccnc4)c23)cc1,-65*,5%,-43%,i,-4%
O=C(COC(=O)C1CCN(S(=O)(=O)c2cccs2)CC1)NCc1ccccc1,5,1%,16%,i,-6%
CCOc1ccccc1C(=O)NCC(c1ccc(N(C)C)cc1)N1CCc2ccccc21 (stereo unspecified),-22,0%,·,·,·
O=C1CC(c2nc3ccccc3n2CCCOc2ccccc2)CN1c1ccc(F)cc1 (stereo unspecified),·,1%,·,·,·
CCCNC(=O)CCCCn1c(=S)[nH]c2c([nH]c3ccc(OC)cc32)c1=O,-19,6%,36%,i,2%
COc1ccc(OC)c(/C(O)=C/C(=O)C(=O)Nc2cc(C)ccc2OC)c1,-8,0%,0%,i,3%
Cc1cccc(Nc2nnc(SCC(O)=C(C#N)c3nc4ccccc4[nH]3)s2)c1,-81*,·,17%,i,-13%
COc1cc2c(cc1OC)C(COc1ccc3c(C)cc(=O)oc3c1)N(C(=O)Cc1ccccc1)CC2 (stereo unspecified),-6,35µM*,·,·,·
CN=c1scc(-c2ccccc2F)n1/N=C/c1ccc(O)c(O)c1O,-65*,-3%,3%[15.4 µM],i,16%
O=C(O)[C@H](O)c1ccccc1,6,·,·,·,·
COc1cc(C(=O)Nc2cccc(-c3nc4cc(C)ccc4o3)c2C)cc(OC)c1OC,-14,7%,-15%,-105%*,11%
CCc1nn2c(=O)cc(COC(=O)c3ccccc3NC(=O)c3cccs3)nc2s1,12,22%,·,·,·
COC(=O)c1sc2nc(C)cc(C)c2c1N,-14,8%,23%,i,9%
C=C1/C(=C\C=C2/CCC[C@]3(C)[C@@H]([C@H](C)CCCC(C)(C)O)CC[C@@H]23)C[C@@H](O)C[C@@H]1O,·,1%,·,·,·
CCC(C(=O)Nc1cc(-c2nc3cccnc3s2)ccc1C)c1ccccc1 (stereo unspecified),-28,0%,·,·,·
COc1ccc(C(=O)/C=C/C(=O)N(CC(=O)NC2CCCCC2)Cc2ccccc2)c(O)c1,-64*,-1%,-5%,i,-2%
Cc1cc(C)cc(N2C(=O)C=CC2=O)c1,-85*,·,-11%,i,?
O=C(O)c1cccc(-c2noc(-c3ccccc3F)n2)c1,-27,·,·,·,·
CC(=O)Oc1ccc(/C=N\NC(=O)c2cc3c(ccc4ccccc43)o2)cc1,-1,4%,28%,i,11µM*
Brc1ccc(CSc2ncn[nH]2)cc1,6,0%,-2%,i,32µM*
Cc1ccc(OCCn2c(CNc3cccc(C)c3)nc3ccccc32)cc1,?,-1%,·,·,·
COc1ccccc1NC(=O)/C(C#N)=C/c1cccnc1,-1,4%,?,i,-14%
CCOC(=O)c1c(C)nc2sc3c(=O)n(-c4ccc(C)cc4)cnc3c2c1-c1ccc(OC)cc1,-2,0%,?,-110%*,14%

# Assay outcomes (PubChem)
